Screens: PubChem, National Center for Advancing Translational Sciences (NCATS)
This is a sample that favours compounds with a hit; in the whole collection about 11% have one here.
Pf growth 48h: Primary qHTS for delayed death inhibitors of the malarial parasite plastid, 48 hour incubation | P. falciparum luciferase growth in erythrocytes, 48 h | Potency, µM (titrated, usually from 28.7 µM), for inactives: top-dose activity change, negative = inhibition, usual class: inhibitors | hit rate 5.9% among 310,000 | AID 504832, 2011
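Luciferase-expressing parasites in RBCs, 2% Hct / 0.1% parasitemia final; RPMI 1640 + 0.5% Albumax; 37 C, 5% CO2, one generation; luminescence read-out, lower signal = inhibition.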
HCV inhibitor: qHTS Assay for Inhibitors of Hepatitis C Virus (HCV). hit rate 3.4% among 340,000. Potency, µM (titrated, usually from 41.8 µM), without a hit: top-dose activity change, negative = inhibition, most hits filed as inhibitors. Huh7.5.1 HCVcc-Cre infection, luciferase reporter, 44 h. AID 651820, 2012
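Whole-lifecycle infectious HCVcc-Cre system; cells 1,000/well, compound then virus (~0.5 moi) added 4 h after plating, 44 h culture. Luciferase read 15 sec following 15 min substrate incubation, room temp.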
Pf growth 96h: Primary qHTS for delayed death inhibitors of the malarial parasite plastid, 96 hour incubation; Potency, µM (doses to about 28.7 µM), inactives show top-dose activity change, negative = inhibition, hits mostly inhibitors; AID 504834, 2011; P. falciparum luciferase reporter growth, 96 h; hit rate 6.9% among 320,000
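Luminescence readout: decreased luciferase signal marks inhibited growth of reporter-expressing P. falciparum in infected red cells (2% hematocrit, 0.05% parasitemia final), exposed to compound two generations (96 h, 37 C, 5% CO2).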
AmpC detergent: qHTS Inhibitors of AmpC Beta-Lactamase (assay with detergent); P00811; hit rate 0.041% among 370,000; Potency, µM (top dose mostly 114 µM), for inactives: at the top dose activity change, negative = inhibition, actives largely listed as inhibitors; AmpC hydrolysis of nitrocefin, absorbance 480 nm, 0.01% Triton;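 also: 0% = no-compound wells and -100% = no-enzyme wells; nearly all actives have a fitted effect of over 25% in size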
Target sequence (P00811 whole entry, looked up): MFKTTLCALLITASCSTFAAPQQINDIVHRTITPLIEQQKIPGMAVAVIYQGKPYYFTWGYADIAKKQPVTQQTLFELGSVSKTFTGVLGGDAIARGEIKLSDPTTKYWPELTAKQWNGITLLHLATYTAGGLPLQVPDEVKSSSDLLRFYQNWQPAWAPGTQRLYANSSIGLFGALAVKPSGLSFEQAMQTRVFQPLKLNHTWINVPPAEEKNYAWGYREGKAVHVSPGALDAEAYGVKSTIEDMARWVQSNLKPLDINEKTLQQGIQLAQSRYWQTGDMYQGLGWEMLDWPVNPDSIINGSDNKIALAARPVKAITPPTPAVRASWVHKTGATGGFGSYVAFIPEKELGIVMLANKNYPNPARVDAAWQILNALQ
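20 mM phosphate pH 7.0 + 0.01% (detergent screen) or 0.0001% Triton X-100; 5.3 nM AmpC reagent; cpd preinc 15 min RT; nitrocefin (800 uM stock) to start; A480 q20 s × 4 min; Activity was normalised to no-enzyme and no-compound control wells.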
AmpC inh no detg: qHTS Inhibitors of AmpC Beta-Lactamase (assay without detergent) | P00811 | AmpC nitrocefin hydrolysis, absorbance 480 nm, 0.0001% Triton | Potency, µM (series often up to 57.1 µM), for inactives: at the highest dose activity change, negative = inhibition, most hits filed as inhibitors | hit rate 0.52% among 330,000 | AID 485341, 2010;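 also: plate controls were no compound for no effect and no enzyme for full effect; nearly all actives have a fitted effect of over 20% in size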
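20 mM phosphate pH 7.0 + 0.01% (detergent screen) or 0.0001% Triton X-100; 5.3 nM AmpC reagent; cpd preinc 15 min RT; nitrocefin (800 uM stock) to start; A480 q20 s × 4 min; Activity was normalised to no-enzyme and no-compound control wells.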
AMA1 RON2 block: qHTS for Inhibitors of AMA1-RON; Towards Development of Antimalarial Drug Lead: Primary Screen | Plasmodium falciparum AMA1 (3D7) - RON2 peptide interaction | AlphaScreen AMA1-biotinylated RON2 peptide binding | Potency, µM (top dose mostly 58.2 µM), inactives show top-dose activity change, negative = inhibition, actives largely listed as inhibitors | hit rate 0.2% among 360,000;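 also: 0% = vehicle wells and -100% = peptide control; nearly all actives have a fitted effect of over 45% in size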
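AMA1 (3D7) with his tag at 25 nM final met compounds first, then biotinylated RON2 peptide at 25 nM; detection used donor plus acceptor beads, 10 µg/mL apiece, read by AlphaScreen after 30 min at room temperature.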
The depositor's hits bear a star; i = inactive; ? = inconclusive; · = no result shown; [ ] = remark or other dose. Calls follow the shape of the dose curve; as a rule, active = well fitted curve in the direction sought with a large enough effect; inconclusive = small, poorly fitted or top-dose-only effect, or another doubt; inactive = no such curve, though single readings can be large; an effect the other way counts as inactive or inconclusive. Unless noted, % is scaled to controls: 0 for no effect and ±100 for the full control effect; potency is read from the fitted curve at half-maximal effect.

SMILES	Pf growth 48h	HCV inhibitor	Pf growth 96h	AmpC detergent	AmpC inh no detg	AMA1 RON2 block
COC(=O)c1ccc(OCC2c3cc(OC)c(OC)cc3CCN2C(=O)c2ccc(F)cc2)cc1 (stereo not drawn)	·	·	·	3%	·	·
CCCC[n+]1ccn(-c2nc3c([N+](=O)[O-])cccc3n2C)c1	13µM*	1%	2.1µM*	-20%	-17%	-1%
COc1cccc2c(=O)n(CC(=O)Nc3ccccc3)ccc12	24%	24%	46%	-11%	50µM*	-4%
COc1cc(OC)cc(-c2cc(N)n(S(=O)(=O)Cc3ccccc3)n2)c1	·	-17%	8.3µM*	?	-31%	-2%
O=C(O)c1ccc(C2NCC(c3ccccc3Cl)c3c2[nH]c2ccccc32)cc1 (stereo not drawn)	0%	-6%	18%	-4%	52%	-4%
Cc1nc(SCC(N)=O)[nH]c(=O)c1Cc1ccc(OC(C)C)cc1	?	8%	1.7µM*	-1%	-36%	-4%
COc1ccc(CNC(=O)CN2C(=O)NC3(CCCc4sccc43)C2=O)cc1OC (stereo not drawn)	?	-19%	4.1µM*	1%	2%	-8%
COc1cccc2c(=O)n(CC(=O)NC3CCCC3)ccc12	40%	14%	30%	?	-8%	12%
Cc1cc(C)nc(-n2nc(C)c(Br)c2Nc2ccc(Br)cc2)n1	3.7µM*	24%	·	1%	15%	3%
Cc1cc(NC(=O)c2ccccc2F)n(-c2nc3ccccc3[nH]2)n1	-79%	?	23%[5.75 µM]	-9%	-31%	73%
COC(=O)c1ccccc1C(=O)N1CCOCCN(C(=O)c2ccccc2C(=O)OC)CCOCC1	9%	29%	23%	?	1%	-12%
O=C1COc2ccc(-c3cc(-c4ccccc4)c4c(n3)-c3cc(Cl)ccc3OC4)cc2N1	·	·	·	-6%	·	·
CC(C)(C)N1C(=O)c2ccc(C(=O)Nc3ccc(-c4nc5ccccc5[nH]4)cc3)cc2C1=O	0.52µM*	-4%	i	4%	-14%	3%
CCc1ccc(NC(=O)C2CCN(S(=O)(=O)c3cccs3)CC2)cc1	?	4.5µM*	220%	-2%	-37%	15%
CC(C)(C)NCC(O)COc1ccc(Br)cc1 (stereo not drawn)	?	-15%	4%	-4%	-17%	-3%
COc1cccc(CNC(=O)CCc2nnc3n(CC(C)C)c(=O)c4ccccc4n23)c1	·	·	·	27%	·	·
O=C1NC(=O)C2(Cc3cc([N+](=O)[O-])ccc3N3CCN(C(=O)c4ccccc4)CC32)C(=O)N1 (stereo not drawn)	-13%	6%	18%	0%	-11%	2%
CCCN(CCC)C(=O)Cn1c(=O)n(-c2ccc(C)c(C)c2)c(=O)c2c3c(sc21)CCCCC3	·	·	·	26%	·	·
O=C(CSc1n[nH]c(-c2ccccc2Cl)n1)N1CCN(c2ccccc2F)CC1	·	·	·	-7%	·	·
CC1SC(c2ccccc2)N(CC(O)c2ccc([N+](=O)[O-])cc2)C1=O (stereo not drawn)	12µM*	3%	75%	0%	-7%	-4%
Cc1cc(F)ccc1NC(=O)c1c(C)oc2c1C1=NCCN1C=N2	·	·	·	16%	·	·
O=C(CSc1nc2c(c(=O)[nH]1)CCC2)Nc1cc(C(F)(F)F)ccc1Cl	·	·	·	0%	·	·
CCc1ccc(NC(=O)CN2C(=O)c3cccc4cccc2c34)cc1	·	·	·	16%	·	·
Cc1ccc(C)c(CS(=O)(=O)c2cn(CC(=O)N(C(C)C)C(C)C)c3ccccc23)c1	·	·	·	0%	·	·
CCN(CC)S(=O)(=O)c1ccc2oc(C(=O)NC3CCCc4ccccc43)c(C)c2c1 (stereo not drawn)	5.2µM*	?	·	-4%	-20%	-12%
